# Results filed as inconclusive are left out. Entries that show only a call come without a potency. Active and inactive are the calls of the source. Calls come from the whole dose curve; as a rule, active = well fitted inhibition curve with a large enough effect; inconclusive = small, poorly fitted or top-dose-only effect; inactive = flat fitted curve, though single readings scatter.
# Biological target: Ubiquitin carboxyl-terminal hydrolase 1 (Homo sapiens) (UniProt O94782)
# Test: Inhibitors of USP1/UAF1: Pilot qHTS (AID 504865);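 note: rhodamine fluorescence freed from ubiquitin-rhodamine substrate followed over time; top concentration of the series differs between compounds; nearly all actives have a fitted effect of over 35% in size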
# Conditions: purified USP1/UAF1, Ub-rhodamine cleavage fluorescence; series mostly up to 114 µM
# How it was run: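 1nM USP1/UAF1 + cpd, 15 min RT; start w/ Ub-Rho 150nM final; kinetic FL 480/540 nm, 6 reads q60 s. Buffer 50mM HEPES pH 7.8, 0.5mM EDTA, 1mM TCEP, 0.01% Tween-20, 0.1 mg/ml BSA.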
# Ubiquitin carboxyl-terminal hydrolase 1 (Homo sapiens), sequence (O94782 whole entry, looked up): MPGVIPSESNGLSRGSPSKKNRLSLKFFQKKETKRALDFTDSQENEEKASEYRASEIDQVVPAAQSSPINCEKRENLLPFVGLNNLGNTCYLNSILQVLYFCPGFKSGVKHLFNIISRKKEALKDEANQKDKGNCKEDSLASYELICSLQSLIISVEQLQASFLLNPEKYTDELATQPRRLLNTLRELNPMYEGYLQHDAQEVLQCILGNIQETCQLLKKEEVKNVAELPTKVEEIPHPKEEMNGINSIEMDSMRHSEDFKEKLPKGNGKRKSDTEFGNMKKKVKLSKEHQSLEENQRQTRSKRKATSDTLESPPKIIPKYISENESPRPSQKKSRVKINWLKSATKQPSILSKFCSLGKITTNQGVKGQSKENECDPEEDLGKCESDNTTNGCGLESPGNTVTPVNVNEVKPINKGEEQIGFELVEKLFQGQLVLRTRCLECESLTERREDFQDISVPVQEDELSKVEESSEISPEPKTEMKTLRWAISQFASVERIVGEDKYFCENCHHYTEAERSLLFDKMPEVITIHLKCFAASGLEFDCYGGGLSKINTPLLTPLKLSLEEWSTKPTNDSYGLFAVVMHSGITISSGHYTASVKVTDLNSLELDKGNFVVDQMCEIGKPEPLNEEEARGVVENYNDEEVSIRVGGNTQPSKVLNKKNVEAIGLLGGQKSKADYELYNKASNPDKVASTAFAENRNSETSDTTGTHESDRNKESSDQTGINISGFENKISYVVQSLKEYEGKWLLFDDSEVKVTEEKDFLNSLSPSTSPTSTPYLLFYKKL
row,SMILES,Potency
1,C[C@]12Cc3nonc3C[C@@H]1CC[C@@H]1[C@@H]2CC[C@@]2(C)[C@H]1CC[C@]2(C)O,inactive
2,ClC1=C(Cl)C2(Cl)C(CBr)CC1(Cl)C2(Cl)Cl (configuration not stated),inactive
3,C[C@]12C=CC(=O)C=C1CC[C@@H]1[C@@H]2CC[C@@]2(C)[C@H]1CC[C@]2(C)O,inactive
4,CCC1(CC)C(=O)NC(=O)NC1=O,inactive
5,CN1C[C@@H](NS(=O)(=O)N(C)C)C[C@@H]2c3cccc4c3c(cn4C)C[C@H]21,inactive
6,CCN(CC)CCOC(=O)C(C)(c1ccccc1)c1ccccc1,inactive
7,CC(Cc1ccccc1)NCc1ccccc1Cl (configuration not stated),inactive
8,Clc1ccc(C(OCCN2CCCCC2)c2ccccc2)cc1 (configuration not stated),inactive
9,Cc1ncc2n1-c1ccc(Cl)cc1C(c1ccccc1F)=NC2,inactive
10,CN1CCc2cc(Cl)c(O)cc2[C@H]2c3ccccc3CC[C@@H]21,inactive
11,CCN1CCCC(OC(=O)C(c2ccccc2)c2ccccc2)C1 (configuration not stated),inactive
12,NCc1cccnc1,inactive
13,CC(C)NCC(O)c1ccc(N)c(C#N)c1 (configuration not stated),inactive
14,CN(C)CC/C=C1\c2ccccc2Sc2ccc(Cl)cc21,inactive
15,CNC(=O)Oc1ccc2c(c1)[C@]1(C)CCN(C)[C@@H]1N2C,inactive
16,CNC(=O)NC(O)C(Cl)(Cl)Cl (configuration not stated),inactive

row,SMILES,Potency
1,COP(=O)(OC)C(O)C(Cl)(Cl)Cl (configuration not stated),inactive
2,CCN(CC)C(C)C(=O)c1ccccc1 (configuration not stated),inactive
3,CCCC(C)C1(CC)C(=O)N=C(S)NC1=O (configuration not stated),inactive
4,CCS(=O)(=O)C(C)(C)S(=O)(=O)CC,inactive
5,Cc1c(Cl)c(=O)oc2cc(OP(=O)(OCCCl)OCCCl)ccc12,inactive
6,CC(C)[N+](C)(CCC(C(N)=O)(c1ccccc1)c1ccccc1)C(C)C,inactive
7,CCN(Cc1ccc(Cl)nc1)/C(=C/[N+](=O)[O-])NC,inactive
8,COc1ccc(CN2CCNCC2)c(OC)c1OC,inactive
9,c1cc2c(c(N3CCNCC3)c1)OCCO2,inactive
10,O=C(CCCN1CCC(n2c(=O)[nH]c3ccccc32)CC1)c1ccc(F)cc1,inactive
11,CCOC(=O)NC(O)C(Cl)(Cl)Cl (configuration not stated),inactive
12,NC(=O)OCCCc1ccccc1,inactive
13,C=CCOC(Cn1ccnc1)c1ccc(Cl)cc1Cl (configuration not stated),inactive
14,C[C@H](N)[C@H](O)c1ccc(O)c(O)c1,inactive
15,C[C@]12CC[C@H]3[C@@H](CC=C4C[C@@H](O)CC[C@@]43C)[C@@H]1CC[C@@H]2O,inactive
16,CN1C(=O)[C@@H](NC(=O)c2cc3ccccc3[nH]2)N=C(c2ccccc2)c2ccccc21,inactive

# Source: PubChem BioAssay (NCATS)
